In ChEMBL document CHEMBL3988442, “University of Dundee, Small-Polar-MMV Screening Library” (2021):

Tests used:
[1] = target: T1, Aspartate--tRNA(Asp/Asn) ligase (Mycobacterium tuberculosis (strain ATCC 25618 / H37Rv)) (UniProt P9WFW3); experiment: Assay for Asp RNA synthetase-1 from Mycobacterium tuberculosis; assay type: functional; set-up: scale not given: direction of the effect not stated beside the values; settings: 30 µM; note: in the data most compounds retested in dose-response had high values
T1 sequence (whole entry): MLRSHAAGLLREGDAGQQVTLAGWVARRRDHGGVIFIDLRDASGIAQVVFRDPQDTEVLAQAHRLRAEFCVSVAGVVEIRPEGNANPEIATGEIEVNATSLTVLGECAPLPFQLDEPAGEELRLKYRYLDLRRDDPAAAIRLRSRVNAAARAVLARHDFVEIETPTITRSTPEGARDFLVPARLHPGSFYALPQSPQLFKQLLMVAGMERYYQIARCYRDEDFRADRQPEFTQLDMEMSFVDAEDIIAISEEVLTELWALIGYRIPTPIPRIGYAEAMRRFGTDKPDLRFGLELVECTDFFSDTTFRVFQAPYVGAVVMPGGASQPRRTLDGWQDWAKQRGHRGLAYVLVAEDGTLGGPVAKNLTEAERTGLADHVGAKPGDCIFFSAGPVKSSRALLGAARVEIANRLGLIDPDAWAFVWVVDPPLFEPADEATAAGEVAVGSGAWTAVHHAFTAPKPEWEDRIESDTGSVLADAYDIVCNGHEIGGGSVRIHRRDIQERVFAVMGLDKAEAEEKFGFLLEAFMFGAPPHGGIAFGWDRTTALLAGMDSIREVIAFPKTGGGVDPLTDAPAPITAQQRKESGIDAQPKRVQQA

[2] = target: Shiga toxin 2 (Escherichia coli O157:H7) (UniProt P09385+P09386); experiment: E. coli 0.157:H7 Shiga Toxin SOP - stx2 screening assay; assay type: functional; set-up: scale not given: direction of the effect not stated beside the values; settings: 30 µM

SMILES	Percent Effect [1]	Percent Effect [2]
O=C(Cn1cccnc1=O)NC(Cc1ccsc1)c1ccccn1 (centres undefined)	-3.14%	-4.55%
Cc1cc(C)n(C2CCCN(C(=O)c3cccc4[nH]ncc34)C2)n1 (centres undefined)	7.59%	-6.75%
O=S(=O)(C1CC1)N1CCOCC2(CCN(c3ccccn3)C2)C1 (centres undefined)	8.28%	-47.5%
COCCOc1ccc(NC(=O)N2CCCC2c2cc(C)no2)cn1 (centres undefined)	-5.36%	25.9%
CC(C)NC(=O)C1CN(C(=O)N2CCCC2)CC12CCOCC2 (centres undefined)	-2.03%	8.24%
Cc1ccc(C(=O)NCCCNS(C)(=O)=O)cc1-n1cccc1	-0.21%	-17.9%
CCS(=O)(=O)Nc1ccc(C(=O)NCCCN2CCCC2)cc1	8.39%	-19%
Cc1nc(CNC(=O)NCCc2ccc(N(C)C)cc2)cs1	6.93%	16.6%
COc1cc(C)c(S(=O)(=O)NCc2cccnc2N(C)C)c(C)c1	2.73%	-18.1%
O=C1NCCN1C1CCCN(Cc2nnc(-c3ccc(F)cc3)o2)C1 (centres undefined)	-2.77%	-40.1%
O=C(CCc1cscn1)NS(=O)(=O)c1ccc2c(c1)CCC2	-2.03%	-1.33%
Cc1cccc(OCCC(=O)NCC(C)(C)C(N)=O)c1	0.144%	31.1%
CCc1cnc(N2CCC(=O)N(CC3CC3)C(C(C)C)C2)nc1 (centres undefined)	1.33%	2.92%
CCc1nnc2n1CCN(C(=O)Cc1csc(-c3ccco3)n1)C2	-2.26%	-3.06%
CC(C)Oc1ncnc2c1CCN(C(=O)c1cccn1C)CC2	-1.46%	-10.4%
Cn1cc(C(=O)NCc2cn3c(n2)CN(CC2CCOCC2)CC3)cn1	-2.89%	-14.5%
COc1ccccc1C(=O)N1CC(Cc2nccc3ccn(C)c23)C1	-0.878%	-11.7%
